Measurements taken from PubChem BioAssay (Tox21).
Inconclusive results are not listed. Calls of active or inactive are those of the source. Calls follow the shape of the dose curve; as a rule, active = well fitted curve in the direction sought with a large enough effect in the repeat runs; inconclusive = weak or mixed curves; inactive = no such curve, though single readings can be large; an effect the other way counts as inactive or inconclusive.

What was measured:
[1] = A CellTox Green Cytotoxicity Assay to monitor cytotoxicity in HEK293 cells - 40 hour (AID 1224871); also: nearly all actives have a fitted effect of over 45% in size
Summary of the method: (§1)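 Nonlytic real-time cytotoxicity: HEK293 + CellTox Green reagent plated, 5 h preincubation, pintool compound addition (23 nL in DMSO), 37 C for 40 h, fluorescence measured at successive time points.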

[2] = qHTS RealTime-Glo MT Cell Viability Assay in HEK293 cells - 16 hour (AID 1224872); also: top concentration of the series differs between compounds; nearly all actives have a fitted effect of over 50% in size
Summary of the method: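 HEK293 cells seeded with NanoLuc/prosubstrate reagent, rested 5 h at 37 C, then dosed and kept at 37 C up to 40 h. Nonlytic real-time luminescence from viable cells read at 0, 8, 16, 24, 32 and 40 h.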

[3] = qHTS RealTime-Glo MT Cell Viability Assay in HepG2 cells - 8 hour (AID 1224873); also: nearly all actives have a fitted effect of over 55% in size
Summary of the method: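 Real-time viability: cells seeded at 600 per well together with NanoLuc and cell-permeant prosubstrate, compounds added after 5 h incubation. Luminescence tracked at 0, 8, 16, 24, 32 and 40 h of exposure.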

[4] = qHTS RealTime-Glo MT Cell Viability Assay in HEK293 cells - 40 hour (AID 1224874); settings: RealTime-Glo luminescence; max response: active compounds read low; also: nearly all actives have a fitted effect of over 50% in size
Summary of the method: (§2)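 Cells were seeded together with NanoLuc luciferase and a prosubstrate that viable cells reduce to a luciferase substrate. After a 5 h incubation at 37 C/5% CO2, compounds were added and luminescence was measured repeatedly during 40 h of treatment.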

[5] = A CellTox Green Cytotoxicity Assay to monitor cytotoxicity in HEK293 cells - 24 hour (AID 1224875); also: series mostly up to about 77 µM; nearly all actives have a fitted effect of over 45% in size
Summary of the method: as §1

[6] = A CellTox Green Cytotoxicity Assay to monitor cytotoxicity in HepG2 cells - 16 hour (AID 1224876); also: nearly all actives have a fitted effect of over 45% in size
Summary of the method: (§3)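 Read-out is fluorescence of a cyanine dye excluded from live cells that stains DNA of dead HepG2 cells, with signal proportional to cytotoxicity. Plates were read at 0, 8, 16, 24, 32 and 40 h after compound addition.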

[7] = qHTS RealTime-Glo MT Cell Viability Assay in HepG2 cells - 32 hour (AID 1224877); also: nearly all actives have a fitted effect of over 55% in size
Summary of the method: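 HepG2 cells (600/well) were dispensed with RealTime-Glo reagents, incubated 5 h at 37 °C, then treated with compounds in DMSO for up to 40 h. Nonlytic NanoLuc luminescence reflecting viable cells was read at each stated time point.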

[8] = A CellTox Green Cytotoxicity Assay to monitor cytotoxicity in HepG2 cells - 24 hour (AID 1224878); also: nearly all actives have a fitted effect of over 45% in size
Summary of the method: as §3

[9] = A CellTox Green Cytotoxicity Assay to monitor cytotoxicity in HepG2 cells - 40 hour (AID 1224879); also: nearly all actives have a fitted effect of over 40% in size
Summary of the method: as §3

[10] = qHTS RealTime-Glo MT Cell Viability Assay in HEK293 cells - 0 hour (AID 1224880)
Summary of the method: as §2
% is scaled to controls: 0 for no effect and ±100 for the full control effect.

CNC(=O)O/N=C(/CSC)C(C)(C)C
inactive: Potency [1] | Potency [2] | outcome [3] | max response [4] -0.61% | Potency [5] | Potency [6] | Potency [7] | Potency [8] | Potency [9] | outcome [10]

C#CCOC(=O)/C=C(C)/C=C/CC(C)CCCC(C)C (stereo unspecified)
inactive: Potency [1] | Potency [2] | outcome [3] | max response [4] 17.6% | Potency [5] | Potency [6] | Potency [7] | Potency [8] | Potency [9] | outcome [10]

CS(=O)(=O)Cl
inactive: Potency [1] | Potency [2] | outcome [3] | max response [4] -0.619% | Potency [5] | Potency [6] | Potency [8] | Potency [9] | outcome [10]

O=P(O)(O)c1ccccc1
inactive: Potency [1] | Potency [2] | outcome [3] | max response [4] 9.41% | Potency [5] | Potency [6] | Potency [7] | Potency [8] | Potency [9] | outcome [10]

CCC1(c2ccccc2)C(=O)N(COC)C(=O)N(COC)C1=O
inactive: Potency [1] | Potency [2] | outcome [3] | max response [4] 2.07% | Potency [5] | Potency [6] | Potency [7] | Potency [8] | Potency [9] | outcome [10]

CCCCCCCCSC(=O)Oc1cc(Cl)nnc1-c1ccccc1
inactive: Potency [1] | Potency [2] | outcome [3] | max response [4] 6.25% | Potency [5] | Potency [6] | Potency [7] | Potency [8] | Potency [9] | outcome [10]

CCNc1nc(NCC)nc(SC)n1
inactive: Potency [1] | Potency [2] | outcome [3] | max response [4] -13.3% | Potency [5] | Potency [6] | Potency [7] | Potency [8] | Potency [9] | outcome [10]

OCC(Cl)CCl (stereo unspecified)
inactive: Potency [1] | Potency [2] | outcome [3] | max response [4] -0.453% | Potency [5] | Potency [6] | Potency [8] | Potency [9] | outcome [10]

BrCCc1ccccc1
inactive: Potency [1] | Potency [2] | outcome [3] | max response [4] -1.95% | Potency [5] | Potency [6] | Potency [7] | Potency [8] | Potency [9] | outcome [10]

NC(=O)CS(=O)C(c1ccccc1)c1ccccc1 (stereo unspecified)
inactive: Potency [1] | Potency [2] | outcome [3] | max response [4] -4.1% | Potency [5] | Potency [6] | Potency [8] | Potency [9] | outcome [10]

CCCOc1nn(C(=O)NS(=O)(=O)c2ccccc2C(=O)OC)c(=O)n1C
inactive: Potency [1] | Potency [2] | outcome [3] | max response [4] 22.1% | Potency [6] | Potency [7] | Potency [8] | Potency [9] | outcome [10]

CS(=O)(=O)c1ccc(C(=O)C2C(=O)CCCC2=O)c(Cl)c1COCC(F)(F)F
inactive: Potency [1] | Potency [2] | outcome [3] | max response [4] 2.82% | Potency [5] | Potency [6] | Potency [8] | Potency [9] | outcome [10]

CCCN1CCC[C@@H]2Cc3[nH]ncc3C[C@H]21
inactive: Potency [1] | Potency [2] | outcome [3] | max response [4] 2.6% | Potency [6] | Potency [7] | Potency [8] | Potency [9] | outcome [10]

O=c1[nH]oc2c1CCNC2
inactive: Potency [1] | Potency [2] | outcome [3] | max response [4] 5.54% | Potency [5] | Potency [7] | outcome [10]

CCCC[N+](=O)[O-]
inactive: Potency [1] | Potency [2] | outcome [3] | max response [4] 1.79% | Potency [6] | Potency [7] | Potency [8] | Potency [9] | outcome [10]

NC1(c2ccccc2)CCCCC1
inactive: Potency [1] | Potency [2] | outcome [3] | max response [4] -3.55% | Potency [5] | Potency [6] | Potency [8] | Potency [9] | outcome [10]

CCCC(C)(COC(N)=O)COC(N)=O
inactive: Potency [1] | Potency [2] | outcome [3] | max response [4] 2.95% | Potency [6] | Potency [7] | Potency [8] | Potency [9] | outcome [10]

C[C@@H](N)[C@@H](O)c1ccccc1
inactive: Potency [1] | Potency [2] | outcome [3] | max response [4] 1.05% | Potency [6] | Potency [7] | Potency [8] | Potency [9] | outcome [10]

O=C(Cl)c1ccccc1
inactive: Potency [1] | Potency [2] | outcome [3] | max response [4] -3.78% | Potency [6] | Potency [7] | Potency [8] | Potency [9] | outcome [10]

CN(C)CCN(C)C
inactive: Potency [1] | Potency [2] | outcome [3] | max response [4] 7.83% | Potency [6] | Potency [7] | Potency [8] | Potency [9] | outcome [10]

CC(=O)CN(CC(C)=O)N=O
inactive: Potency [1] | Potency [2] | outcome [3] | max response [4] 5.04% | Potency [6] | Potency [7] | Potency [8] | Potency [9] | outcome [10]

C=C1C[C@@H]2[C@H](CC[C@]3(C)C(=O)CC[C@@H]23)[C@@]2(C)C=CC(=O)C=C12
inactive: Potency [1] | Potency [2] | outcome [3] | max response [4] 0.138% | Potency [5] | Potency [6] | Potency [8] | Potency [9] | outcome [10]

[P]#[In]
inactive: Potency [1] | Potency [2] | outcome [3] | max response [4] 0.3% | Potency [6] | Potency [7] | Potency [8] | Potency [9] | outcome [10]

CCOC(=O)CCl
inactive: Potency [1] | Potency [2] | outcome [3] | max response [4] 14.4% | Potency [6] | Potency [7] | Potency [8] | Potency [9] | outcome [10]
